According to PubChem BioAssay (Tox21):
Several values for one entry are separate records, joined by “and”; a condition that tells them apart may be missing. Equal values may be shown once. Records with an inconclusive call do not appear. Some compounds were tested as several samples or in several runs, with calls that do not always agree. Activity calls are given as the source filed them. Calls follow the shape of the dose curve; as a rule, active = well fitted curve in the direction sought with a large enough effect in the repeat runs; inconclusive = weak or mixed curves; inactive = no such curve, though single readings can be large; an effect the other way counts as inactive or inconclusive.

Key:
[1] = qHTS RealTime-Glo MT Cell Viability Assay in HepG2 cells - 40 hour (AID 1224870); also: nearly all actives have a fitted effect of over 50% in size
In short: (§1)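 HepG2 cells (600/well) mixed with RealTime-Glo MT reagent, settled 5 h at 37 C/5% CO2 before compound addition. Nonlytic NanoLuc luminescence from viable-cell prosubstrate reduction read repeatedly during 40 h treatment at 37 C.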

[2] = A CellTox Green Cytotoxicity Assay to monitor cytotoxicity in HEK293 cells - 40 hour (AID 1224871); also: nearly all actives have a fitted effect of over 45% in size; also: potency is read from the fitted curve at half-maximal effect
In short: (§2)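 Fluorescence intensity, read at 0, 8, 16, 24, 32 and 40 h of compound treatment, reflected dye binding to DNA of dead HEK293 cells; compounds (23 nL, DMSO) were added 5 h after plating cells with reagent.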

[3] = qHTS RealTime-Glo MT Cell Viability Assay in HEK293 cells - 16 hour (AID 1224872); also: top concentration of the series differs between compounds; nearly all actives have a fitted effect of over 50% in size
In short: (§3)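 Reads taken at 0, 8, 16, 24, 32 and 40 h from the same wells. HEK293 cells (600/well) carried RealTime-Glo reagents from seeding, with compound added after a 5 h settle at 37 C.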

[4] = qHTS RealTime-Glo MT Cell Viability Assay in HEK293 cells - 40 hour (AID 1224874); details: RealTime-Glo luminescence; max response: stronger effect = lower value; also: nearly all actives have a fitted effect of over 50% in size; also: potency is read from the fitted curve at half-maximal effect
In short: (§4)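 Viable HEK293 cells reduce a cell-permeant prosubstrate; the product diffuses out and is consumed by NanoLuc in the medium to give light. Compounds went in after a 5 h incubation and plates were read over the treatment course.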

[5] = A CellTox Green Cytotoxicity Assay to monitor cytotoxicity in HEK293 cells - 24 hour (AID 1224875); also: nearly all actives have a fitted effect of over 45% in size; also: potency is read from the fitted curve at half-maximal effect; as to activity change: series mostly up to about 77 µM
In short: as §2

[6] = A CellTox Green Cytotoxicity Assay to monitor cytotoxicity in HepG2 cells - 16 hour (AID 1224876); also: nearly all actives have a fitted effect of over 45% in size; also: potency is read from the fitted curve at half-maximal effect
In short: (§5)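 Using 1536-well format, dye-containing HepG2 suspension was seeded, allowed 5 h at 37 C/5% CO2, dosed by pintool with compounds, positive and negative controls, and imaged for fluorescence across 40 h.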

[7] = qHTS RealTime-Glo MT Cell Viability Assay in HepG2 cells - 32 hour (AID 1224877); also: nearly all actives have a fitted effect of over 55% in size
In short: (§6)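 HepG2 suspension premixed with RealTime-Glo reagents is plated at 600 cells per well and left 5 h at 37 C/5% CO2. Compounds in DMSO then go in, and bioluminescence reflecting viable cell number is recorded over 40 h.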

[8] = A CellTox Green Cytotoxicity Assay to monitor cytotoxicity in HepG2 cells - 24 hour (AID 1224878); also: nearly all actives have a fitted effect of over 45% in size; also: potency is read from the fitted curve at half-maximal effect
In short: as §5

[9] = A CellTox Green Cytotoxicity Assay to monitor cytotoxicity in HepG2 cells - 40 hour (AID 1224879); also: nearly all actives have a fitted effect of over 40% in size; also: potency is read from the fitted curve at half-maximal effect
In short: as §5

[10] = qHTS RealTime-Glo MT Cell Viability Assay in HEK293 cells - 0 hour (AID 1224880)
In short: as §4

[11] = A CellTox Green Cytotoxicity Assay to monitor cytotoxicity in HEK293 cells - 32 hour (AID 1224881); also: nearly all actives have a fitted effect of over 40% in size; also: potency is read from the fitted curve at half-maximal effect
In short: as §2

[12] = A CellTox Green Cytotoxicity Assay to monitor cytotoxicity in HepG2 cells - 32 hour (AID 1224883); also: nearly all actives have a fitted effect of over 50% in size; also: potency is read from the fitted curve at half-maximal effect
In short: as §5

[13] = A CellTox Green Cytotoxicity Assay to monitor cytotoxicity in HEK293 cells - 8 hour (AID 1224884); also: nearly all actives have a fitted effect of over 35% in size; also: potency is read from the fitted curve at half-maximal effect
In short: as §2

[14] = qHTS RealTime-Glo MT Cell Viability Assay in HepG2 cells - 16 hour (AID 1224885); also: nearly all actives have a fitted effect of over 50% in size
In short: as §6

[15] = qHTS RealTime-Glo MT Cell Viability Assay in HEK293 cells - 24 hour (AID 1224886)
In short: as §3

[16] = qHTS RealTime-Glo MT Cell Viability Assay in HEK293 cells - 8 hour (AID 1224887)
In short: as §4

[17] = A CellTox Green Cytotoxicity Assay to monitor cytotoxicity in HEK293 cells - 16 hour (AID 1224888); also: nearly all actives have a fitted effect of over 35% in size; also: potency is read from the fitted curve at half-maximal effect
In short: as §2

[18] = qHTS RealTime-Glo MT Cell Viability Assay in HepG2 cells - 0 hour (AID 1224889); also: nearly all actives have a fitted effect of over 50% in size
In short: as §6

[19] = A CellTox Green Cytotoxicity Assay to monitor cytotoxicity in HepG2 cells - 0 hour (AID 1224882); also: nearly all actives have a fitted effect of over 35% in size
In short: as §5

[20] = qHTS RealTime-Glo MT Cell Viability Assay in HepG2 cells - 8 hour (AID 1224873); also: nearly all actives have a fitted effect of over 55% in size
In short: as §1
% is scaled to controls: 0 for no effect and ±100 for the full control effect.

CCC=O
inactive: Potency [1] | Potency [2] | Potency [3] | max response [4] 5.02% | Potency [5] | Potency [6] | Potency [7] | Potency [8] | Potency [9] | Potency [10] | Potency [11] | Potency [12] | Potency [13] | Potency [14] | Potency [15] | Potency [16] | Potency [17] | Potency [18]

C=C(C)CS(=O)(=O)O
inactive: Potency [1] | Potency [2] | Potency [3] | Potency [5] | Potency [6] | Potency [7] | Potency [8] | Potency [9] | Potency [10] | Potency [19] | Potency [12] | Potency [13] | Potency [14] | Potency [15] | Potency [16] | Potency [17] | Potency [18]

CCCCOCCOCCOCCCC
inactive: Potency [1] | Potency [2] | Potency [20] | max response [4] 3.79% | Potency [5] | Potency [6] | Potency [7] | Potency [8] | Potency [9] | Potency [10] | Potency [11] | Potency [19] | Potency [12] | Potency [13] | Potency [14] | Potency [15] | Potency [16] | Potency [17] | Potency [18]

COC(=O)C1=C(C)NC(C)=C(C(=O)OC)C1c1ccccc1[N+](=O)[O-]
inactive: Potency [1] | Potency [2] | Potency [3] | max response [4] -16.8% | Potency [6] | Potency [7] | Potency [9] | Potency [19] | Potency [13] | Potency [15] | Potency [16] | Potency [17]

O=C(O)CNC(=O)c1ccc([N+](=O)[O-])cc1
inactive: Potency [1] | Potency [2] | Potency [20] | max response [4] -0.136% | Potency [5] | Potency [6] | Potency [7] | Potency [8] | Potency [9] | Potency [10] | Potency [11] | Potency [19] | Potency [12] | Potency [13] | Potency [14] | Potency [15] | Potency [16] | Potency [18]

CCOC(=O)[C@H](CCc1ccccc1)N[C@@H](C)C(=O)N1[C@H](C(=O)O)C[C@@H]2CCC[C@@H]21
inactive: Potency [1] | Potency [2] | Potency [3] | max response [4] 6.09% | Potency [5] | Potency [6] | Potency [7] | Potency [9] | Potency [19] | Potency [12] | Potency [13] | Potency [14] | Potency [15] | Potency [16] | Potency [17] | Potency [18]

C1OCOCO1
inactive: Potency [1] | Potency [2] | Potency [3] | Potency [5] | Potency [6] | Potency [7] | Potency [8] | Potency [9] | Potency [10] | Potency [11] | Potency [13] | Potency [14] | Potency [15] | Potency [16] | Potency [17] | Potency [18]

CC(C)(c1ccc(O)cc1)c1ccc(O)cc1
inactive: Potency [1] | Potency [20] | Potency [5] | Potency [6] | Potency [7] | Potency [8] | Potency [9] | Potency [10] | Potency [11] | Potency [12] | Potency [13] | Potency [14] | Potency [16] | Potency [17] | Potency [18]
active: Potency [4] 48 µM
inactive and 17.7 µM (active): Potency [2]

CCCCCCCCCCCCCC=O
inactive: activity change, negative = cytotoxic [1] -13.1% [at 6.97 µM] | cytotoxicity increase [2] 0.449% [at 6.97 µM] | activity change, negative = cytotoxicity [3] 1.71% [at 6.97 µM] | max response [4] 5.19% | activity change [5] -4.12% [at 6.97 µM, stronger effect = higher value] | cytotoxicity increase [6] 1.97% [at 6.97 µM] | activity change, negative = cytotoxic [7] -9.48% [at 6.97 µM] | cytotoxicity [8] 1.56% [at 6.97 µM] | cytotoxicity increase [9] 0.942% [at 6.97 µM] | cytotoxicity increase [11] -0.0239% [at 6.97 µM] | cytotoxicity [19] 11.5% [at 6.97 µM] | cytotoxicity increase [13] -1.61% [at 6.97 µM] | activity change, negative = cytotoxic [14] 0.224% [at 6.97 µM] | activity change, negative = cytotoxicity [15] 6.14% [at 6.97 µM] | activity change, negative = cytotoxicity [16] 2.94% [at 6.97 µM] | activity change [17] -6.87% [at 6.97 µM, stronger effect = higher value] | activity change, negative = cytotoxicity [18] 15.5% [at 6.97 µM]

Cc1cccc(C)c1NC(=O)C(C)N (centres undefined)
active: Potency [2] 19 µM | Potency [5] 21.3 µM | Potency [6] 21.3 µM | Potency [8] 21.3 µM | Potency [9] 23.9 µM | Potency [11] 19 µM | Potency [12] 21.3 µM | Potency [13] 19 µM | Potency [17] 19 µM
inactive: Potency [1] | Potency [20] | max response [4] 4.07% | Potency [7] | Potency [10] | Potency [14] | Potency [15] | Potency [16] | Potency [18]

NC(=O)c1ccc(N)cc1
inactive: Potency [1] | Potency [2] | Potency [3] | max response [4] -2.31% | Potency [5] | Potency [6] | Potency [7] | Potency [9] | Potency [10] | Potency [11] | Potency [19] | Potency [12] | Potency [13] | Potency [14] | Potency [15] | Potency [16] | Potency [17] | Potency [18]

CCO[Si](CCC1CCC2OC2C1)(OCC)OCC (centres undefined)
inactive: Potency [1] | Potency [2] | Potency [20] | max response [4] 14.1% | Potency [5] | Potency [6] | Potency [7] | Potency [8] | Potency [9] | Potency [10] | Potency [11] | Potency [19] | Potency [12] | Potency [13] | Potency [14] | Potency [15] | Potency [16] | Potency [17] | Potency [18]

OC[C@]1(O)OC[C@@H](O)[C@H](O)[C@@H]1O
inactive: Potency [1] | Potency [2] | Potency [20] | max response [4] 0.06% and 3.11% | Potency [5] | Potency [6] | Potency [7] | Potency [8] | Potency [9] | Potency [10] | Potency [11] | Potency [19] | Potency [12] | Potency [13] | Potency [14] | Potency [15] | Potency [16] | Potency [17] | Potency [18]
